Holding throughout (test): DAPPL (digital affinity profiling via proximity ligation, sequencing); 10 mM Tris-HCl pH 7.5, 50 mM NaCl, 1 mM DTT, 4% glycerol, room temperature, 30 min; GST-TFs on glutathione beads, 16-mer random dsDNA library, 0.1% formaldehyde crosslink after washing; high values mean tight binding
One assay concerns the target T1, FLI1 (Homo sapiens, UniProt Q01543 1-452).
T1 sequence: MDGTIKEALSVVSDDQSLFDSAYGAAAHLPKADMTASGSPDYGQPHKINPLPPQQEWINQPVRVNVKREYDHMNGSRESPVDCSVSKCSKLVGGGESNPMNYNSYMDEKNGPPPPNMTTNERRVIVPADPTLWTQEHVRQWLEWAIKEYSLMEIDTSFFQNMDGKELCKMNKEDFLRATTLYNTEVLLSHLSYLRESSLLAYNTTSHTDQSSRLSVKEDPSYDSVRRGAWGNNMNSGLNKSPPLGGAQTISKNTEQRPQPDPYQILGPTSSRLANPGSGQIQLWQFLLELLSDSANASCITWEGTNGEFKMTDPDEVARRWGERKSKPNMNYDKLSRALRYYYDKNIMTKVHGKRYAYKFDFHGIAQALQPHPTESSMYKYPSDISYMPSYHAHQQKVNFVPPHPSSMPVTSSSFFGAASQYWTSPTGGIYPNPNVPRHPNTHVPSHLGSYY
Conditions: protein: recombinant; tags: N-terminal GST; dsDNA, one strand shown. The method in brief: (§1)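 Binding signal is each hexamer's read frequency for a factor divided by its frequency in the tag-only sample. The factors were GST-fused human transcription factors from yeast, captured on glutathione beads, DNA-barcoded and pooled with that sample. Pools were incubated with 200 nmole of a random double-stranded 16-mer DNA library in Tris/NaCl/DTT/glycerol buffer at room temperature for 30 min, then washed, crosslinked with 0.1% formaldehyde, proximity-ligated with BsaI/T4 ligase (1 h, 37 °C), PCR-amplified and sequenced on an Illumina NextSeq500.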

The next assay addresses T2, ELK1 (Homo sapiens, UniProt P19419 1-428).
T2 sequence: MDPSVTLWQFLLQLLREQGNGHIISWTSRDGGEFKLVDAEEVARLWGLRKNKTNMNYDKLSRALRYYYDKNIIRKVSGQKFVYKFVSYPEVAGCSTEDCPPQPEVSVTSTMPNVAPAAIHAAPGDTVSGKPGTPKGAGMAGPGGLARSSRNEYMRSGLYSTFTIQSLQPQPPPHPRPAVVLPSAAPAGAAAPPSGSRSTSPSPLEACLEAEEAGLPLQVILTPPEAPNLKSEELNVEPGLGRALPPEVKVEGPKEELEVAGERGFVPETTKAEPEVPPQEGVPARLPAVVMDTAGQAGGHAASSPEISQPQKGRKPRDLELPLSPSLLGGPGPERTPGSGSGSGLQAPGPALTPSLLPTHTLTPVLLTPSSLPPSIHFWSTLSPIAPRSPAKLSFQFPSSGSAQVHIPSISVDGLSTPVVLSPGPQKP
The conditions noted are these: protein: recombinant; tags: N-terminal GST; dsDNA, one strand shown. The method in brief: as §1

In a further assay the target is T3, GABPA (Homo sapiens, UniProt Q06546 1-454).
T3 sequence: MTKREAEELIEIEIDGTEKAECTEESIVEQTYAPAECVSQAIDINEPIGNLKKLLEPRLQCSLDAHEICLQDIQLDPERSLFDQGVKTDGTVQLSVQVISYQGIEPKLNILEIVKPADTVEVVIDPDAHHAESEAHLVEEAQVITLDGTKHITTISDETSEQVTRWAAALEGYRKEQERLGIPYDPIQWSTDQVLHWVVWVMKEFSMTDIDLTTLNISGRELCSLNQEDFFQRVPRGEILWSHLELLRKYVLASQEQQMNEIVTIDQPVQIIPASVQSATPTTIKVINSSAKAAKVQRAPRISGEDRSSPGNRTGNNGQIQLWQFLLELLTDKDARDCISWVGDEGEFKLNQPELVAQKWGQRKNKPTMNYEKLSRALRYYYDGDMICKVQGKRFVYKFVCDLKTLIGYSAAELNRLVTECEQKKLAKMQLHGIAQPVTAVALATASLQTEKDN
The conditions noted are these: protein: recombinant; tags: N-terminal GST; dsDNA, one strand shown. The essentials: as §1

In another assay the target is T4, ERG (Homo sapiens, UniProt P11308 1-479).
T4 sequence: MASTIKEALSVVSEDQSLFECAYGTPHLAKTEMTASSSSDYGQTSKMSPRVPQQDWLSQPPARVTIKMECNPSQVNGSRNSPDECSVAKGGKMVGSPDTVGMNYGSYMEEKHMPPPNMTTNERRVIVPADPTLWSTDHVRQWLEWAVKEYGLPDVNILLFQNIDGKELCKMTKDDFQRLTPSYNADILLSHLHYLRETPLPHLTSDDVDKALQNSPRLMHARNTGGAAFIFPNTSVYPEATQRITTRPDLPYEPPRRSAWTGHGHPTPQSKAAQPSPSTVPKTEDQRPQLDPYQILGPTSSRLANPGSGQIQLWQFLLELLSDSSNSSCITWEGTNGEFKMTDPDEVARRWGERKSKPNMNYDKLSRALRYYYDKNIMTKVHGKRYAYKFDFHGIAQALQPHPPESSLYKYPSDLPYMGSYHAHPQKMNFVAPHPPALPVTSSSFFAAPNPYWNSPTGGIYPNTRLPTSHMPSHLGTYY
The conditions noted are these: protein: recombinant; tags: N-terminal GST; dsDNA, one strand shown. The essentials:
as §1

The next assay concerns the target ELF1 (Homo sapiens, UniProt P32519 1-619). The conditions noted are these: protein: recombinant; tags: N-terminal GST; dsDNA, one strand shown. The essentials: as §1
The target in a further assay is T5, EHF (Homo sapiens, UniProt Q9NZC4 1-300).
T5 sequence: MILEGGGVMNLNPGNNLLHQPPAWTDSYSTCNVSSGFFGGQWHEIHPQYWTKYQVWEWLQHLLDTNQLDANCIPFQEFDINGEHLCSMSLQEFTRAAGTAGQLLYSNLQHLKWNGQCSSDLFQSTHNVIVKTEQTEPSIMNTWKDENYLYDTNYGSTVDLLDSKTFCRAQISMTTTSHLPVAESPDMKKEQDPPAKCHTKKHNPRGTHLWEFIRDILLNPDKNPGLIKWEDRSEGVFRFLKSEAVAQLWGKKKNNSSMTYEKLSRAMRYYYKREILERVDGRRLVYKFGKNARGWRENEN
Conditions: protein: recombinant; tags: N-terminal GST; dsDNA, one strand shown. The essentials: as §1

The target in the next assay is SPI1 (Homo sapiens, UniProt P17947 1-270). The conditions noted are these: protein: recombinant; tags: N-terminal GST; dsDNA, one strand shown. The method in brief:
as §1

Another assay deals with SPIB (Homo sapiens, UniProt Q01892 1-262). The conditions noted are these: protein: recombinant; tags: N-terminal GST; dsDNA, one strand shown. The essentials:
as §1

The target of a further assay is T6, ELK3 (Homo sapiens, UniProt P41970 1-407).
T6 sequence: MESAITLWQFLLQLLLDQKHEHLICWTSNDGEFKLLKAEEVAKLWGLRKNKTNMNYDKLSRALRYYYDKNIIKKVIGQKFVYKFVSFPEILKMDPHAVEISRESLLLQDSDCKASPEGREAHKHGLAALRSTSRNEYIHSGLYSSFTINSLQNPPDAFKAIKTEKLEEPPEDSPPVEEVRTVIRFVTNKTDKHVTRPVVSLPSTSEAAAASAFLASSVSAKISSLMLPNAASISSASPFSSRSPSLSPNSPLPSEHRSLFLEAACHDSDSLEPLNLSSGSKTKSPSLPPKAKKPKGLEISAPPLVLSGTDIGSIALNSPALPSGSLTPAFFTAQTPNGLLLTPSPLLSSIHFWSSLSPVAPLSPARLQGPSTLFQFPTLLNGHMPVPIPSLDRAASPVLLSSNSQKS
The conditions noted are these: protein: recombinant; tags: N-terminal GST; dsDNA, one strand shown. The method in brief:
as §1

A further assay deals with T7, FEV (Homo sapiens, UniProt Q99581 1-238).
T7 sequence: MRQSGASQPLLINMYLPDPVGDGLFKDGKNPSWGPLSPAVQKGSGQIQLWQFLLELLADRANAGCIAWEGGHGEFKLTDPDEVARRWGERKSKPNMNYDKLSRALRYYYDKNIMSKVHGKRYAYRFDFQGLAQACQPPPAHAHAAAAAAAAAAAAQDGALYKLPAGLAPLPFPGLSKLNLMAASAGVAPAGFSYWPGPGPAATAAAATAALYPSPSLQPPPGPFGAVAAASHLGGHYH
Conditions: protein: recombinant; tags: N-terminal GST; dsDNA, one strand shown. The method in brief:
as §1

For the next assay, the target named is ETV5 (Homo sapiens, UniProt P41161 1-510). The conditions noted are these: protein: recombinant; tags: N-terminal GST; dsDNA, one strand shown. The method in brief:
as §1

In the next assay the target is HSF1 (Homo sapiens, UniProt Q00613 1-529). The conditions noted are these: protein: recombinant; tags: N-terminal GST; chain copies: 3; dsDNA, one strand shown. The method in brief: as §1
Another assay addresses T8, SPIC (Homo sapiens, UniProt Q8N5J4 1-248).
T8 sequence: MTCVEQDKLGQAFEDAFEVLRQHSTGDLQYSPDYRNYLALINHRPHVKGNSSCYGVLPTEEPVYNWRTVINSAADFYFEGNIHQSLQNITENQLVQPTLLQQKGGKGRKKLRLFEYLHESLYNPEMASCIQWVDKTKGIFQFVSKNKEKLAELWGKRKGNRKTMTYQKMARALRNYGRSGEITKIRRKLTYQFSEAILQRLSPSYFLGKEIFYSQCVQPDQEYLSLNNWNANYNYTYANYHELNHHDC
The conditions noted are these: protein: recombinant; tags: N-terminal GST; dsDNA, one strand shown. The method in brief:
as §1

The next assay addresses ELF4 (Homo sapiens, UniProt Q99607 1-663). The conditions noted are these: protein: recombinant; tags: N-terminal GST; dsDNA, one strand shown. The method in brief: as §1
For another assay, the target named is T9, ELK4 (Homo sapiens, UniProt P28324-2 1-405).
T9 sequence: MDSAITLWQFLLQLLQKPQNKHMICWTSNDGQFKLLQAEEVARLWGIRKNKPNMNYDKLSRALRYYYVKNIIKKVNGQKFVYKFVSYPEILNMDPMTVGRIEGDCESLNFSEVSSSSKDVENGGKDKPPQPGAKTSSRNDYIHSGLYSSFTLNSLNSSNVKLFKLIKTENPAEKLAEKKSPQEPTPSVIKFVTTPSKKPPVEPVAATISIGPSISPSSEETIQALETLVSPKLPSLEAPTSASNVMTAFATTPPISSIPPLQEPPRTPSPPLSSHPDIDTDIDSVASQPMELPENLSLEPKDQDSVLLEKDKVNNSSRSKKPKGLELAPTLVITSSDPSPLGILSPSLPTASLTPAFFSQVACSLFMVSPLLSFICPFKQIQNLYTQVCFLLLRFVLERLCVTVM
The conditions noted are these: protein: recombinant; tags: N-terminal GST; dsDNA, one strand shown. The essentials:
as §1

Another assay deals with T10, ETV2 (Homo sapiens, UniProt O00321 1-342).
T10 sequence: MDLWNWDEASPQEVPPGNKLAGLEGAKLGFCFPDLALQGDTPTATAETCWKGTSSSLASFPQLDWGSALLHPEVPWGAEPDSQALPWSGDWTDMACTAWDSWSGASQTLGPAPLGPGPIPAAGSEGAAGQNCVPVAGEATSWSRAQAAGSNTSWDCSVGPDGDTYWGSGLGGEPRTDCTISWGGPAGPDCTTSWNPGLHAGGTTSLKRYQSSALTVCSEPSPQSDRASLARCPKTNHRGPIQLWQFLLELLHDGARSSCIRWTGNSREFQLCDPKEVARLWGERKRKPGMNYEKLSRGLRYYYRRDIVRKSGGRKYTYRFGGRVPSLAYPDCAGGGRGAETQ
The conditions noted are these: protein: recombinant; tags: N-terminal GST; dsDNA, one strand shown. The essentials:
as §1

Another assay has as its target CRX (Homo sapiens, UniProt O43186 1-299). The conditions noted are these: protein: recombinant; tags: N-terminal GST; dsDNA, one strand shown. The method in brief:
as §1

In a further assay the target is ETV1 (Homo sapiens, UniProt P50549 1-477). Conditions: protein: recombinant; tags: N-terminal GST; dsDNA, one strand shown. The method in brief: as §1
Sequence of ETV1 (P50549 whole entry): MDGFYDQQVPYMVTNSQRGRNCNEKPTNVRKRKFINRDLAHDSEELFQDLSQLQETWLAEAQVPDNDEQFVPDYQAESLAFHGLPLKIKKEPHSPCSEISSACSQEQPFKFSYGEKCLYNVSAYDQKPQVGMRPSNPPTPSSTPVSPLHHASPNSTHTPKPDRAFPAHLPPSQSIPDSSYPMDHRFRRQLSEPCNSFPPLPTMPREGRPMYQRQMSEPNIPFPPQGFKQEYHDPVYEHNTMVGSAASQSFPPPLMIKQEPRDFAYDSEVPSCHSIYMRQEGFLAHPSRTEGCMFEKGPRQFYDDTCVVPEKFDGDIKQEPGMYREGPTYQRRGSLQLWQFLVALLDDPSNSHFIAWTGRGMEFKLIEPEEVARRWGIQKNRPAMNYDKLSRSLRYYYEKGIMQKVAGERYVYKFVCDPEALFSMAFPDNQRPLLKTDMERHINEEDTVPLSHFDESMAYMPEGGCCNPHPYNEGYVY

Sequence of ELF4 (Q99607 whole entry): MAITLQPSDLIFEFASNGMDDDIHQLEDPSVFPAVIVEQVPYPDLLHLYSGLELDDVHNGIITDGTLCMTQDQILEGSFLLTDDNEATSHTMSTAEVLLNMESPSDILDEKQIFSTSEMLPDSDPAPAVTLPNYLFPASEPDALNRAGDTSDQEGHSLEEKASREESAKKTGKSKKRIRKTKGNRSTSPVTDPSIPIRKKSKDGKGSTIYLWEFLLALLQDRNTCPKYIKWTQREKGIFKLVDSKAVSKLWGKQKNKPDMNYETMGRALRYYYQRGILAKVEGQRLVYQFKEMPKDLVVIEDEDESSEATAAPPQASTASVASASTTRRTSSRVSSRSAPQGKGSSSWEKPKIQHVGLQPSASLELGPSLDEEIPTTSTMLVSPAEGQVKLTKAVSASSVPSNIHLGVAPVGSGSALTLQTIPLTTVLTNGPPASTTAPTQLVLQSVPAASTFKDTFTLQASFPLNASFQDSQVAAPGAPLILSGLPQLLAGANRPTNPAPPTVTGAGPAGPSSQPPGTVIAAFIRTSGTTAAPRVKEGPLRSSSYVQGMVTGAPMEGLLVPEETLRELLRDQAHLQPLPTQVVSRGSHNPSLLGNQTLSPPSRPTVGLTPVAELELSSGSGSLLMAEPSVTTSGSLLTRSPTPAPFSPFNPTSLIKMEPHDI
Sequence of ELF1 (P32519 whole entry): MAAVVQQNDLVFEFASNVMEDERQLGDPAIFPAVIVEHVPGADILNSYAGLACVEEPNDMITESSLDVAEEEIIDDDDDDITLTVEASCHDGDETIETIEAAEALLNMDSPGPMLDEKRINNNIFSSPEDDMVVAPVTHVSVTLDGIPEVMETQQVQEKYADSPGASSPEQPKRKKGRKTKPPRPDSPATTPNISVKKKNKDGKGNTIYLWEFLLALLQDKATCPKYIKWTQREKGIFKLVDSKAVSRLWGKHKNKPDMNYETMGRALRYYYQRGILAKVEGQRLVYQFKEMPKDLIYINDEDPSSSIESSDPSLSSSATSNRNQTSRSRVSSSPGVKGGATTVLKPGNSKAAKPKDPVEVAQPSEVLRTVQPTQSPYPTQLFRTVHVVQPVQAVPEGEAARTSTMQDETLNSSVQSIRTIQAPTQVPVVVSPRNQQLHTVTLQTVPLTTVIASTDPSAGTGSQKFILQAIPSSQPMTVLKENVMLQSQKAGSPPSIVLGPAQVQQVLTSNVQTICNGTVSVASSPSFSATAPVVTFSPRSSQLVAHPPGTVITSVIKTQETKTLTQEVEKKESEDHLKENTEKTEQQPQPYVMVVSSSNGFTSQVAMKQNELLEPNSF
Sequence of SPIB (Q01892 whole entry): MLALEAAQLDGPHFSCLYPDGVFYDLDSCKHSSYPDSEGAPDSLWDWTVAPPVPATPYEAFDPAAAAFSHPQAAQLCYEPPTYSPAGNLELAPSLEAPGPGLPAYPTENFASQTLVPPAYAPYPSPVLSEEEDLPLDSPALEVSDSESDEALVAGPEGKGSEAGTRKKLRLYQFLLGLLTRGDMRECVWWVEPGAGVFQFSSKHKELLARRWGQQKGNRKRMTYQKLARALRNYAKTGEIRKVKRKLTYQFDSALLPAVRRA
Sequence of ETV5 (P41161 whole entry): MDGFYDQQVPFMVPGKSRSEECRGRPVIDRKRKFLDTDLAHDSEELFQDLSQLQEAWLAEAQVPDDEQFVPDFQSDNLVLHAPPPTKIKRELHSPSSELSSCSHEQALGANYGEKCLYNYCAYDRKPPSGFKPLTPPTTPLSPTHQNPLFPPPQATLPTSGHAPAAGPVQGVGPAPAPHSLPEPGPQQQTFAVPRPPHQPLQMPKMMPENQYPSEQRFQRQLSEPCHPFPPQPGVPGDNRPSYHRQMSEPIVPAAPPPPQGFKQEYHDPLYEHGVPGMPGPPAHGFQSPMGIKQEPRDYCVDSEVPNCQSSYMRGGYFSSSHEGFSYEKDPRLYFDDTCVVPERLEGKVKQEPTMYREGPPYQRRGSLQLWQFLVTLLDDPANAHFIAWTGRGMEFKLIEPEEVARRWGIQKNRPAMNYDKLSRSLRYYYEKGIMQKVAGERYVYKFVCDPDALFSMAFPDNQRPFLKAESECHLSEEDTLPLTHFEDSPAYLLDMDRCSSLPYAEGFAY
Sequence of HSF1 (Q00613 whole entry): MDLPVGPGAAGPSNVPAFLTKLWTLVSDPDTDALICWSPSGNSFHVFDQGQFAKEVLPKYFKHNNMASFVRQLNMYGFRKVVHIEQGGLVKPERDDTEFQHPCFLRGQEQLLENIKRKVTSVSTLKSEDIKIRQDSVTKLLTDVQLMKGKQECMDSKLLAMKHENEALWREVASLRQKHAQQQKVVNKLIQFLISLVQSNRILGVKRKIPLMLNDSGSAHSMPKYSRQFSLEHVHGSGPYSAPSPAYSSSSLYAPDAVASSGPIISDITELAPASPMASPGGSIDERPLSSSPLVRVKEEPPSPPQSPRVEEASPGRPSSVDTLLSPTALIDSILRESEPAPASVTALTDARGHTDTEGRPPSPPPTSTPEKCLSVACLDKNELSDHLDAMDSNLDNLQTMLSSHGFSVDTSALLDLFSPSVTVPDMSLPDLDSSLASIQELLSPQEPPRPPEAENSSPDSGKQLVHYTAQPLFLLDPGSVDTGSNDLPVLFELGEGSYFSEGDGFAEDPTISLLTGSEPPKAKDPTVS
Sequence of CRX (O43186 whole entry): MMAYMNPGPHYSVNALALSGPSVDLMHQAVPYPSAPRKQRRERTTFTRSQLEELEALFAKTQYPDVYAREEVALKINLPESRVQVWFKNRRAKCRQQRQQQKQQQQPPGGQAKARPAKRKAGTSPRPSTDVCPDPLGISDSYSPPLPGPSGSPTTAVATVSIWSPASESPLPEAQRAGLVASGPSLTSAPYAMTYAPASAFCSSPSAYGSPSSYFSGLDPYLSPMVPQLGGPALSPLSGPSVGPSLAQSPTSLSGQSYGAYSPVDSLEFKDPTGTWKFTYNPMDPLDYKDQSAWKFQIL

Turning to CGATAA, the binding signal is 1.12 fold enrichment (6-mer frequency, TF over GST control) with FLI1; 1.02 fold enrichment (6-mer frequency, TF over GST control) with ELK1; 1.06 fold enrichment (6-mer frequency, TF over GST control) with GABPA; 1.09 fold enrichment (6-mer frequency, TF over GST control) in the assay with ERG; 1.08 fold enrichment (6-mer frequency, TF over GST control) with ELF1; 1.03 fold enrichment (6-mer frequency, TF over GST control) with EHF. The binding signal with SPI1 was 1.08 fold enrichment (6-mer frequency, TF over GST control); with SPIB, 1.19 fold enrichment (6-mer frequency, TF over GST control); in the assay with ELK3 it was 1.2 fold enrichment (6-mer frequency, TF over GST control); with FEV, 1.02 fold enrichment (6-mer frequency, TF over GST control); with ETV5 it was 1.04 fold enrichment (6-mer frequency, TF over GST control); with HSF1, 1.51 fold enrichment (6-mer frequency, TF over GST control). Also, the binding signal in the assay with SPIC is 1.12 fold enrichment (6-mer frequency, TF over GST control); with ELF4, 1.16 fold enrichment (6-mer frequency, TF over GST control); with ELK4, 1.1 fold enrichment (6-mer frequency, TF over GST control); with ETV2, 1.19 fold enrichment (6-mer frequency, TF over GST control); with CRX, 1.75 fold enrichment (6-mer frequency, TF over GST control); in the assay with ETV1, 1.09 fold enrichment (6-mer frequency, TF over GST control).

Values taken from article PMC7862700, “An all-to-all approach to the identification of sequence-specific readers for epigenetic DNA modifications on cytosine”.
